# Assay results published in PubChem BioAssay (NCATS).
# Results filed as inconclusive are left out. Where a call stands in place of a potency, no number is given. The source made the active and inactive calls. Calls come from the whole dose curve; as a rule, active = well fitted inhibition curve with a large enough effect; inconclusive = small, poorly fitted or top-dose-only effect; inactive = flat fitted curve, though single readings scatter. Residues, ends and D or L forms follow the SMILES beside them. *: point of attachment. Cbz = O=C(OCc1ccccc1)*
# Biological target: Ubiquitin carboxyl-terminal hydrolase 1 (Homo sapiens) (UniProt O94782)
# Test: Inhibitors of USP1/UAF1: Pilot qHTS (AID 504865); note: nearly all actives have a fitted effect of over 35% in size
# Conditions: purified USP1/UAF1, Ub-rhodamine cleavage fluorescence; series mostly up to 114 µM
# From the text: Deubiquitinating enzymes (DUBs) are a class of enzymes that can cleave isopeptide bond formed between the C-terminal carboxylate of ubiquitin and a lysine side-chain amino group on the target protein. Among them, ubiquitin specific proteases (USPs) constitute the largest DUB family. Human USPs are emerging as promising targets for pharmacological intervention because of their connection to a number of human diseases, including prostate, colon and breast cancer (1, 2), pediatric acute lymphoblastic leukemia (3), and familial cylindromatosis (4). The advantage of inhibiting USPs lies in the potential specificity of therapeutic intervention that can lead to better efficacy and reduce nonspecific side effects.
# In a collaboration between the University of Delaware and the NIH Chemical Genomics Center, a high-throughput screen assay was developed to screen for USP1/UAF1 inhibitors. This miniaturized assay has a fluorescent read-out and is used to screen the NIH Molecular Libraries Small Molecule Repository (MLSMR) in order to identify a small molecule that inhibits USP1.
# NIH Chemical Genomics Center [NCGC]
# NIH Molecular Libraries Probe Centers Network [MLPCN]
# Assay Submitter (PI): Zhihao Zhuang, University of Delaware
# 1. Priolo, C., et al. (2006) The isopeptidase USP2a protects human prostate cancer from apoptosis. Cancer Res 66, 8625-8632
# 2. Popov, N., et al. (2007) The ubiquitin-specific protease USP28 is required for MYC stability. Nat Cell Biol 9, 765-774
# 3. De Pitta, C., et al. (2005) A leukemia-enriched cDNA microarray platform identifies new transcripts with relevance to the biology of pediatric acute lymphoblastic leukemia. Haematologica 90, 890-898
# 4. Kovalenko, A., et al. (2003) The tumour suppressor CYLD negatively regulates NF-kappaB signalling by deubiquitination. Nature 424, 801-805
# 3 microliters of reagents (buffer in columns 3 and 4 as negative control and 1nM USP1/UAF1 complex in columns 1, 2, and 5-48) are dispensed into Greiner black solid bottom 1536-well assay plates. Compounds are then transferred via Kalypsys pin tool equipped with 1536-pin array (10nl slotted pins, V&P Scientific, San Diego, CA). Following an incubation step of 15 min at room temperature, 1ul of Ub-Rho substrate (150nM final concentration) is added to initiate the reaction. The plates are immediately centrifuged at 1000 rpm for 15 seconds, and subsequently transferred to a ViewLux high-throughput CCD imager (PerkinElmer) wherein kinetic measurements of fluorescence are acquired using 480 nm excitation/540 nm emission filter set (6 reads every 60 seconds, see Table 1). All reagents are diluted in an assay buffer consisting of 50mM HEPES (pH 7.8), 0.5mM EDTA, 0.1 mg/ml BSA, 1mM TCEP, and 0.01% Tween-20.
# Potency is the fitted concentration of half-maximal effect.
# Ubiquitin carboxyl-terminal hydrolase 1 (Homo sapiens), sequence (O94782 whole entry, looked up): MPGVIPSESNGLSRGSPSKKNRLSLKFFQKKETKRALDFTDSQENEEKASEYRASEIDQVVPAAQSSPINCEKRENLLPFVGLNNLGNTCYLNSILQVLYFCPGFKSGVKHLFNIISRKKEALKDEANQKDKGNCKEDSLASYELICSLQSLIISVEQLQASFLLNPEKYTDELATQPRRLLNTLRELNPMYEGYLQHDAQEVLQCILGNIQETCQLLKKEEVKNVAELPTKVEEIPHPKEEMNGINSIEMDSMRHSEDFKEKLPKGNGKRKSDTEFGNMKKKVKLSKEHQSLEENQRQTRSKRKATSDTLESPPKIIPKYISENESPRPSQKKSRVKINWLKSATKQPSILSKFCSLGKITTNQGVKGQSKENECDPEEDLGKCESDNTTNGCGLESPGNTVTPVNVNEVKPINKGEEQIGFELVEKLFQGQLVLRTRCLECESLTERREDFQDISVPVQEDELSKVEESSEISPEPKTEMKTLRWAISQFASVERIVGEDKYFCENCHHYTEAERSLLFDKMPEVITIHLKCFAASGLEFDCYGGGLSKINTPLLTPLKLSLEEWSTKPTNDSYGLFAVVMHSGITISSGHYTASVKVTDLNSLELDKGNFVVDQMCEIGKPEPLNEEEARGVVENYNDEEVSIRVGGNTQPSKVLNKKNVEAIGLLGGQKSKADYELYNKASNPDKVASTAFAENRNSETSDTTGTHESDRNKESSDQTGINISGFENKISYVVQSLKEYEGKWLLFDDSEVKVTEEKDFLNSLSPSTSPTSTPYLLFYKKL
row,Structure (SMILES),Potency
1,N[C@@H](CCC(=O)N[C@H](CSN=O)C(=O)NCC(=O)O)C(=O)O,inactive
2,CC1=C(/C=C/C(C)=C/C=C/C(C)=C\C(=O)O)C(C)(C)CCC1,inactive
3,S=C(S)N1CCCC1,inactive
4,O=c1ccc2c(OCCCCc3ccccc3)c3ccoc3cc2o1,inactive
5,CCC1(O)CC2CN(CCc3c([nH]c4ccccc34)[C@@](C(=O)OC)(c3cc4c(cc3OC)N(C)C3[C@]45CCN4CC=C[C@@](CC)([C@@H](OC(C)=O)[C@]3(O)C(=O)OC)[C@H]45)C2)C1 (stereo not given in full),inactive
6,C/C(=C\c1ccc(C(=O)O)cc1)c1ccc2c(c1)C(C)(C)CCC2(C)C,31.6 µM (active)
7,OC[C@H]1NC[C@@H](O)[C@@H]1O,inactive
8,C=C1C(=O)O[C@@H]2[C@H]3O[C@]3(C)CCC=C(C)CC[C@@H]12,inactive
9,N[C@H](C(=O)O)[C@H]1C[C@@H]1C(=O)O,inactive
10,c1ccc2c(c1)CCC[C@H]2Nc1nc2ccccc2[nH]1,inactive
11,N[C@H](C(=O)O)[C@H](O)C(=O)O,inactive
12,COC1(C2=NCCN2)COc2ccccc2O1 (stereo not given),inactive
13,CCOC(=O)C12CC1/C(=N/O)c1ccccc1O2 (stereo not given),inactive
14,OC1(c2ccc(Cl)cc2)CCN(Cc2c[nH]c3ccccc23)CC1,inactive
15,CCCCCCC/C=C\CCCCCCCCC(=O)O,39.8 µM (active)
16,CC(C)[C@H](NC(=O)OCc1ccccc1)C(=O)N[C@H](C=O)Cc1ccccc1 (Cbz-Val-Phe-aldehyde),inactive
17,O=[N+]([O-])c1cccc2c(Br)[nH]nc12,inactive
18,CC[C@H](NC(=O)c1c(C)c(-c2ccccc2)nc2ccccc12)c1ccccc1,inactive
19,O=C(O)C1=CC(=C(c2ccc(O)c(C(=O)O)c2)c2ccc(O)c(C(=O)O)c2)C=CC1=O,8.91 µM (active)
20,CN1CCc2cc(Cl)c(O)cc2[C@@H](c2ccccc2)C1,inactive

row,Structure (SMILES),Potency
1,COC(=O)C(N)Cc1ccc(Cl)cc1 (stereo not given),inactive
2,CCN1C(=O)C=CC1=O,inactive
3,N[C@H]1CONC1=O,inactive
4,CN[C@H](CC(=O)O)C(=O)O,inactive
5,N[C@@H](Cc1ccc(O)c(I)c1)C(=O)O,inactive
6,Nc1ccc2c3c(cccc13)C(=O)NC2=O,25.1 µM (active)
7,N=C(N)SCCc1cnc[nH]1,inactive
8,O=C(O)c1ccccc1Nc1ccccc1,inactive
9,Fc1ccc(CN(C2=NCCN2)c2c(Cl)cccc2Cl)cc1,inactive
10,Nc1nc2ccc(Cl)cc2c2nc(-c3ccco3)nn12,inactive
11,C[C@H]1CC2C3CCC4=CC(=O)C=C[C@]4(C)[C@@]3(Cl)[C@@H](O)C[C@]2(C)[C@@]1(O)C(=O)CO (stereo not given in full),inactive
12,NC1CONC1=O (stereo not given),inactive
13,CC1C(=O)N(C)C(=O)c2nc[nH]c21 (stereo not given),inactive
14,Cc1cccc(C2CN(C)CCc3c2cc(O)c(O)c3Cl)c1 (stereo not given),inactive
15,N#Cc1cc2nc(O)c(O)nc2cc1[N+](=O)[O-],inactive
16,COC(=O)C(C)(N)Cc1ccc(O)cc1 (stereo not given),inactive
17,O=C(O)CCC/C=C\C[C@@H]1[C@@H](/C=C/[C@H](O)C2Cc3ccccc3C2)[C@@H](F)C[C@@H]1O,inactive
18,O=C(O)Cc1ccc(O)c(O)c1,inactive
19,CC(N)=NCCCC[C@@H](N)C(=O)O,inactive
20,Cc1cccc(C)c1OCC(N)C(C)C (stereo not given),inactive
